KDM5B inh = Primary screen for KDM5B Histone Demethylases FDH-coupled qHTS; KDM5B demethylase, FDH-coupled NADH fluorescence (FDH is formaldehyde dehydrogenase); Potency, µM (highest dose often 57.7 µM), actives largely listed as inhibitors; hit rate 2.6% among 220,000; AID 1347165, 2019; further: nearly all actives have a fitted effect of over 70% in size
Target sequence (Q9UGL1 whole entry, looked up): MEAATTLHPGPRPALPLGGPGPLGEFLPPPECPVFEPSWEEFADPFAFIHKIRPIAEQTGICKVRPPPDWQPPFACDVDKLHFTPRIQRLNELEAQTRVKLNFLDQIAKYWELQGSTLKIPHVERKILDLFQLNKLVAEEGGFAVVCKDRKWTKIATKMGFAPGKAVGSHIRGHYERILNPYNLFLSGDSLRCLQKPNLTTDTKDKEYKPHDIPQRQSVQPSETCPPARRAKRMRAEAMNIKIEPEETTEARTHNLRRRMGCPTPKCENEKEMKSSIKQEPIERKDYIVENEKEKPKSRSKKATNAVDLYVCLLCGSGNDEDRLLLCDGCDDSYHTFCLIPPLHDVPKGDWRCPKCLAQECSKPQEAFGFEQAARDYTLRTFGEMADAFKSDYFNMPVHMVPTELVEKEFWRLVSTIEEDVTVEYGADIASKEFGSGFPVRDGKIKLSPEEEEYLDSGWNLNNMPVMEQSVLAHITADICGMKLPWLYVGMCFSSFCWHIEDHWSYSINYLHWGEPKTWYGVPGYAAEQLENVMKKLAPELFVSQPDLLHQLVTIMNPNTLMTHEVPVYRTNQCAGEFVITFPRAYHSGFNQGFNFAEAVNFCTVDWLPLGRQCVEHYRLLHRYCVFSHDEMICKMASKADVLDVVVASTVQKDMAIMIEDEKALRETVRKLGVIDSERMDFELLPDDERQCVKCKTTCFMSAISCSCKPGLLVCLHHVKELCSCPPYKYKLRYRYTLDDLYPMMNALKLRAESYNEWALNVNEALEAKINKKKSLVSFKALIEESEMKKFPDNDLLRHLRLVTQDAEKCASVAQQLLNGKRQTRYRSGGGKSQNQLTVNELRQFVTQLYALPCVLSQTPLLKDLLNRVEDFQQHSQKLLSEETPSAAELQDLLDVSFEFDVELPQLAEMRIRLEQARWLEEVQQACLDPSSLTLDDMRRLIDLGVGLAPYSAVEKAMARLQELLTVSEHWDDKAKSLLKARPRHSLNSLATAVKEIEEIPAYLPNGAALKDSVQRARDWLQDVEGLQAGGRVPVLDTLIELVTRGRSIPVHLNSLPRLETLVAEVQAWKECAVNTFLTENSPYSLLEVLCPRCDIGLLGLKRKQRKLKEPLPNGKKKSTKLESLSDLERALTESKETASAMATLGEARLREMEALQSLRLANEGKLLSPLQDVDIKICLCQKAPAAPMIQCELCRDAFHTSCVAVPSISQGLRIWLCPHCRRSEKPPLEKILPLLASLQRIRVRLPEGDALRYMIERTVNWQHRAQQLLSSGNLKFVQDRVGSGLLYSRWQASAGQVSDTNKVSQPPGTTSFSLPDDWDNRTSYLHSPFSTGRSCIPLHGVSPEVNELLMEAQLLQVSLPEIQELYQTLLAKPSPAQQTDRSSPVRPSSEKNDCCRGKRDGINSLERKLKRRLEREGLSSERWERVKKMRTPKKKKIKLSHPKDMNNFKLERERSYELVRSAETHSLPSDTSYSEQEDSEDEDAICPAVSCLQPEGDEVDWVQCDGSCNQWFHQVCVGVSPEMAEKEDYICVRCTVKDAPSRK
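qHTS format, multiple compound concentrations. Buffer 50 mM HEPES pH 7.5/0.01% Tween-20; 200 nM KDM5BΔAP final; 10 min compound preincubation; substrate-mix levels 12.5 µM peptide, 25 µM α-KG, 0.25 mM NAD⁺; 30 min RT; ΔRFU.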
SNCA viab count = GF-AFC viability counterscreen for inhibitors of alpha-synuclein gene (SNCA) expression; Potency, µM (titrated, usually from 57.1 µM), most hits filed as cytotoxic; AID 1671193, 2021; hit rate 0.12% among 150,000; HEK-293-SNCA-luc viability, GF-AFC fluorescence, 24 h; further: nearly all actives have a fitted effect of over 30% in size
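HEK-293-SNCA-luc cells (1500/well) plated 24 h, then exposed 24 h to a dilution series; GF-AFC added 30 min at 37C, fluorescence 405/540 nm; normalised to medium-only and DMSO wells, Hill fit.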
IP6K1 inh = Primary qHTS assay for small molecule inhibitors of Inositol hexaphosphate kinase 1 (IP6K1) | Inositol hexakisphosphate kinase 1 (Homo sapiens), Q92551 | IP6K1 kinase, ADP-Glo luminescence, 2 h; stronger effect = lower value | activity change, % (series mostly up to about 58 µM) | hit rate 0.81% among 140,000 | AID 1645851, 2021; in the data active means activity change below about -25%
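ADP-Glo luminescence measures ADP made by human IP6K1 during a 2 h RT reaction with ATP/IP6 (mix at 1.3 mM/130 uM); top library doses 57.5 and 19.1 uM final.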
SNCA expr inh = Primary qHTS assay for inhibitors of alpha-synuclein gene (SNCA) expression; HEK-293 SNCA-luciferase knock-in, luminescence, 24 h; Potency, µM (series often up to 57.2 µM), usual class: inhibitors; hit rate 0.17% among 140,000; AID 1671194, 2021; further: nearly all actives have a fitted effect of over 45% in size
Numbers stand for hits; - = inactive; ? = inconclusive; . = not tested or not shown; ! = not active in a repeat; [ ] = dose if it differs, or a comment. Hits are enriched below; roughly 2.9% of the tested compounds scored in any of these assays. Unless noted, the call rests on the fitted dose curve; in most records, active means well fitted curve in the direction sought with a large enough effect; inconclusive means small, poorly fitted or top-dose-only effect, or another doubt; inactive means no such curve, though single readings can be large; an effect the other way counts as inactive or inconclusive.

SMILES | KDM5B inh | SNCA viab count | IP6K1 inh | SNCA expr inh
CCOC(C)C(=O)Nc1ccc2c(c1)NC(=O)CS2 (centres undefined) | - | . | . | .
COCCc1noc([C@@H]2CC(F)(F)CN2C(=O)c2ncccc2C)n1 | - | - | - | -
CN(C)c1cc(=O)c2ccnc(-c3ccc(O)c(F)c3)c2o1 | ? | - | - | -
CCCCCCCCOc1ccc(OC(=O)/C=C/c2ccc(OC)cc2)cc1 | - | . | . | .
COc1ccc(-c2nccn3cc(C(=O)NCCc4ccccn4)nc23)cc1 | 25.1µM | - | - | -
COc1ccc(-c2ocnc2C(=O)Nc2c(C)cc(C)cc2C)cc1OC | - | . | . | .
Cc1ccccc1C(=O)NCc1ccnc2[nH]ccc12 | ? | - | - | -
CN(C)CCNC(=O)c1nc2nc(-c3ccccc3)c(-c3cccc(CO)c3)cc2n1C | 10µM | - | - | -
COc1ccc(OC)c(NC(=O)CSC2=Nc3ccccc3C3=NC(CC(=O)NCc4ccco4)C(=O)N23)c1 (centres undefined) | - | - | -25 | -
Cc1nc(C2CC(O)C2)cc(N2CCN(c3ccc(F)c(Cl)c3)CC2)n1 (centres undefined) | - | - | - | -
Cc1nn(-c2ccccc2)nc1C(=O)N[C@H](C)c1onc(-c2ccc(F)cc2)c1C(=O)O | 32µM | - | - | -
O=C(C1CCCN(c2nc3ncccc3o2)C1)N1CCN(c2ncccn2)CC1 (centres undefined) | 25µM | - | - | -
COCCn1ccc2c(C3=CCOCC3)nc(-c3cccc(N4CCOCC4)c3)cc21 | ? | - | - | -
COC(=O)c1ccc(NS(=O)(=O)c2ccc3ccccc3c2)cc1 | - | . | . | .
NC1CCCCN(C(=O)c2scc3c2CCCC3)C1 (centres undefined) | - | - | - | -
O=C(c1n[nH]c2c1CCCC2)N1CCc2c(nc3cc[nH]n3c2=O)C1 | 28µM | - | - | -
COc1ccc(-c2ccc3nnc(CNC(=O)c4ccc(C)c(C)c4)n3n2)cc1 | 25µM | - | - | -
CN1Cc2ccc(NCc3ccccc3)nc2C(C)(C(=O)NCc2cccs2)C1 (centres undefined) | ? | - | - | -
O=C(NCc1nnc2ccc(-c3ccccc3)nn12)c1cccc(Cl)c1 | ? | - | - | ?
COc1ccc(NC(=O)c2c(NCc3cccc(OC)c3)sc3c2CCCC3)cc1 | ? | - | - | ?
COc1ccccc1-c1[nH]nc2ncc(-c3ccccc3F)nc12 | 35µM | - | - | -
CC1(COc2ccccc2)COc2ccc(C(=O)NCc3cccs3)cc2N1 (centres undefined) | 32µM | - | - | -
CS(=O)(=O)N1C[C@H]2CCN(C(=O)c3ccc4[nH]ccc4c3)C[C@H]21 | - | -[12.5 µM] | - | -
O=c1n(Cc2ccccc2Cl)nc2n1CCCCC2 | - | - | - | -
COCCOC1CN(C2CCN(C(=O)c3cccc4[nH]ccc34)CC2)C12CCCCC2 (centres undefined) | 22µM | - | - | -
SMILES | KDM5B inh | SNCA viab count | IP6K1 inh | SNCA expr inh
CS(=O)(=O)N1C[C@H]2CCN(C(=O)c3cccc4[nH]ccc34)C[C@H]21 | 18µM | -[12.5 µM] | - | -
CC(C)SCC(=O)N1CCCn2nc(C(=O)Nc3ccccc3)cc2C1 | - | - | - | -
COc1ccc(NC(=O)c2ncoc2-c2ccc(OC)c(OC)c2)cc1 | - | . | . | .
CCCN(CCC)C(=O)CC1=CSC2=NC(CC)=C(C(=O)OC)C(c3cccc(F)c3)N12 (centres undefined) | ? | - | - | -
CC(C)c1noc(-c2cccn3c(CNC(=O)CCC4CCCC4)nnc23)n1 | 16µM | - | - | -
COc1ccc(Cc2nc3nccc(-c4ccccc4)n3n2)cc1 | - | - | - | -
CC(C)c1ccc(CNC(=O)c2ccc(Cn3ccn4nc5c(c4c3=O)CCCC5)cc2)cc1 | 28µM | - | - | -
CN(C)CCNC(=O)c1nc2nc(-c3ccccc3)c(-c3cccc(Cl)c3)cc2n1C | - | ? | - | ?
COc1ccc(-c2nc3c(C)cccc3cc2CN2CC[C@@H](O)C2)cc1 | 18µM | ? | - | -
CC(=O)OC/C(=C/C(=O)O)CC[C@@H]1C(CO)=CC[C@@H]2C(C)(C)CCC[C@@]12C | . | - | - | .
CS(=O)(=O)N1CCCN(C(=O)c2ccc(C#N)cc2)CCNC(=O)CC1c1ccccc1 (centres undefined) | - | - | - | ?
Cn1cc(-c2cn(C)c(=O)n3cc(CNc4ccccc4)nc23)cn1 | - | - | - | -
CN(C)c1ccc(-c2ccnc(N[C@H]3CO[C@H]4[C@@H]3OC[C@@H]4NC(=O)NCc3ccccc3)n2)cc1 | 28µM | - | - | -
CCOc1ccc2c(n1)CCN(C(=O)c1ccc(C(C)C)cc1)C2 | - | -[12.5 µM] | - | -
Cc1ccccc1CN1Cc2nc(-c3c(C)noc3C)ccc2OCC1=O | 35µM | - | - | -
Cn1nnnc1C1CCCN(C(=O)c2ccc3cc[nH]c3c2)C1 (centres undefined) | 20µM | - | - | -
Cc1ccccc1-n1cc(-c2ccnc(NC(C)Cc3ccncc3)n2)cn1 (centres undefined) | 25µM | ? | - | ?
CCOC(=O)CCCOc1cccn2c(=O)c(-c3cc(C)n(-c4ccccc4C)n3)c(C)nc12 | 32µM | - | - | -
O=C(NCCc1ccccc1F)c1cc(Br)cn2ccnc12 | 28µM | - | - | -
CNC(=O)c1cc(COc2nnc(Nc3ccc(Cl)cc3)c3ccoc23)ccn1 | . | ? | . | -
CC1=C[C@@H](CNC(=O)c2cnccn2)[C@H](C(C)C)C[C@H]1Cc1nc2ccc(C)cc2[nH]1 | - | 40µM | - | -
COc1cccc(CN2CCn3c(nnc3[C@@H]3C[C@@H](O)CN3Cc3cccnc3)C2)c1OC | ? | -[12.5 µM] | - | ?
O=C(CN1C(=O)C(c2ccccc2)=NC12CCCC2)NCc1ccccc1Cl | - | -[12.5 µM] | - | -
O=C(CNC(=O)c1cccc(-c2ccsc2)c1)NCCCc1ccccc1 | . | -[12.5 µM] | - | -
NC(Cc1ccccc1)C(=O)N1CCN(c2ccccn2)CC1 (centres undefined) | 22.4µM | - | - | -
SMILES | KDM5B inh | SNCA viab count | IP6K1 inh | SNCA expr inh
CCC(C)C(=O)N1CCC2(CC1)NCCc1c2[nH]c2ccc(OC)cc12 (centres undefined) | 32µM | -[12.5 µM] | - | -
Cc1ccc(-c2nnc([C@H]3CCN(Cc4ncc[nH]4)C3)o2)cc1 | 35µM | - | - | -
Cc1ccccc1CN1C(=O)c2ccccc2Sc2ccc(C(=O)O)cc21 | - | - | - | -
COc1ccc(C(=O)N2CCCC3(C2)Nc2cccnc2NC3=NCc2ccccc2)cc1 (centres undefined) | 28.2µM | - | - | ?
O=C(NC1CCCC1)NC1CCN(c2nc3ncccc3o2)CC1 | 35µM | - | - | -
CNC(=O)NC(=O)Cn1nnc(-c2cccc(F)c2)n1 | - | . | . | .
O=C(Nc1ccc(=O)n2c1[C@@H]1C[C@@H](CN(C(=O)Nc3ccc(F)cc3)C1)C2)NC1CCCCC1 | 20µM | - | - | -

High-throughput results as filed in PubChem BioAssay.
